Sampled rows, rich in hits. Any-hit rate of the full collection: about 5.2%.
APOBEC3G inh: blocks human APOBEC3G single-stranded DNA deamination. Q9HC16. recombinant A3G, ssDNA deamination FAM/TAMRA fluorescence. inhibition, % at 20 µM. actives 0.28% (n = 330,000);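 active means inhibition of at least 40% at 20 µM, with no more than 30% in the related APOBEC3A deaminase screen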
APOBEC3A inh: human APOBEC3A DNA deaminase inhibition. P31941. recombinant A3A, FAM/TAMRA ssDNA deamination fluorescence. inhibition, % at 20 µM. actives 0.41% (n = 330,000). AID 493011;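 active means at least 40% inhibition at 20 µM here, with at most 30% in a related deaminase screen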
Target sequence (P31941 whole entry, looked up): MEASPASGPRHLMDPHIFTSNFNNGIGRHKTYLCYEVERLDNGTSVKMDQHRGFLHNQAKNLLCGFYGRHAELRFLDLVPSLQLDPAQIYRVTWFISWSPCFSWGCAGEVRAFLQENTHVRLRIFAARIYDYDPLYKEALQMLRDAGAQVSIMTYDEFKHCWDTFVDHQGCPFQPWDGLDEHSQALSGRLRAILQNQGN
Yeast superoxide: lowers age-related superoxide in aged yeast cells | S. cerevisiae aged cells, superoxide DHE fluorescence; stronger effect = lower value | superoxide response (% of plate mean), % at 10 µM | actives 0.18% (n = 330,000);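 active means superoxide response under a set limit, about three screen SD below normal, cut at about 65% in these data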;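 further: yeast aged for seven days with compound at 30 °C before DHE staining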
PfM18AAP inh: PfM18AAP enzyme inhibition; AID 1822; inhibition, % at 7.35 µM; recombinant PfM18AAP, H-Glu-NHMec fluorogenic cleavage; actives 1.2% (n = 290,000);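 active means inhibition above the campaign mean inhibition over all tested compounds plus 3 SD, cut at about 28% in these data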
NRP1-CendR mod: NRP-1/CendR interaction modulation; inhibition, % at 25 µM; actives 0.85% (n = 360,000); FAM-RPARPAR peptide binding to NRP-1, fluorescence polarization; O14786; AID 602438;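 active means inhibition or corrected inhibition above about 18%, plus a signal ratio from 0.5 to 1.5, limit read from the data, passing the limit was not always enough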
ALR inh: inhibitors of human sulfhydryl oxidase ALR; purified ALR, DTT oxidation, H2O2 HRP-luminol luminescence; inhibition, % (test concentration not listed); P55789; actives 3.8% (n = 290,000);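 active means mean replicate inhibition above about 79%, with every replicate also reaching it, limit read from the data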
Target sequence (P55789 whole entry, looked up): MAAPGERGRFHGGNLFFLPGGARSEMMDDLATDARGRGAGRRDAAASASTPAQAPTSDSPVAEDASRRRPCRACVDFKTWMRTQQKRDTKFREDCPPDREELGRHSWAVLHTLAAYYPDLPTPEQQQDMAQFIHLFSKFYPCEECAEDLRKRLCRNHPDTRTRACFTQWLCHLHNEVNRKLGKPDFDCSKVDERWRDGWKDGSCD
APOBEC3G confirm: APOBEC3G (human) deaminase inhibition, confirmed | shares compounds with APOBEC3G inh | recombinant A3G ssDNA deaminase, UDG/FAM-TAMRA fluorescence | inhibition, % at 20 µM | actives 72% (n = 890) | AID 493152;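 active means inhibition reaching a set limit in any replicate at 20 µM, the limit being 80% of the first screen's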
UDG ctr A3G: inhibits E. coli UDG, flagging false APOBEC3G inhibitors. shares compounds with APOBEC3G inh. UDG counterscreen, FAM/TAMRA oligo fluorescence. inhibition, % at 20 µM. 710 tested, under 10 active. AID 504715;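 active means compounds giving 40% or more inhibition at 20 µM in any one of the three replicates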;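 further: inhibitors lower the FAM signal released by uracil excision and alkaline cleavage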
Large screens that a line does not name were inactive (follow-up assays come after a bar, where shown).

O=C(NCc1ccccc1)c1cc(C2CCCN(C(=O)c3ccc4c(c3)CCO4)C2)on1 (stereo not given)	none (no result: APOBEC3G inh, APOBEC3A inh, Yeast superoxide, PfM18AAP inh, ALR inh)
Cc1n[nH]c(=S)n(/N=C/c2cccs2)c1=O	none
CSc1ncc(Cl)c(C(=O)Nc2cccnc2)n1	none
Cc1ccc(N(CC(=O)NCc2ccccc2)C(=O)CCC(=O)Nc2nccs2)cc1	none (no result: ALR inh)
Cc1ccccc1OCC(=O)N/N=C1\CCOc2c(C)cccc21	none
O=C1c2c(O)cccc2Cc2cccc(O)c21	APOBEC3G inh 67 (no result: PfM18AAP inh) | APOBEC3G confirm 78 | UDG ctr A3G inactive
COc1ccccc1C(=O)N1CCN(C(=O)[C@H]2O[C@@H](n3ccc(=O)[nH]c3=O)[C@H](O)[C@@H]2O)CC1	none (no result: APOBEC3G inh, APOBEC3A inh, Yeast superoxide, PfM18AAP inh, ALR inh)
O=C(Nc1cccc2ccccc12)OCc1ccccc1	none (no result: APOBEC3G inh, APOBEC3A inh, Yeast superoxide, PfM18AAP inh, ALR inh)
CCOc1ccc(NC(=O)CSc2nc(=O)n(CCN3CCOCC3)c3c2CCCC3)cc1	none (no result: PfM18AAP inh)
O=C(C[C@H]1C/C=C\CC[C@H](Cc2ccc(F)cc2)C(=O)OC[C@@H]2CCCN2C1=O)N[C@H](CO)Cc1ccccc1	none (no result: PfM18AAP inh)
COc1ccc(/C=C/C(=O)NNc2c(F)c(F)cc(F)c2F)cc1OC	APOBEC3G inh 59.9 | APOBEC3G confirm inactive | UDG ctr A3G inactive
CC(=O)C1=C(c2ccccc2)OC(N)=C(C#N)C1c1ccccc1F (stereo not given)	ALR inh inconclusive
NC(=O)/C(=C/c1ccco1)NC(=O)/C=C/c1ccccc1	none
Cn1c(=O)n(C)c2cc(S(=O)(=O)Nc3ccccc3C(=O)O)ccc21	APOBEC3G inh 56.2 | APOBEC3G confirm inactive
Cc1ccc(C(C(=O)NC2CCCCC2)N(C(=O)c2csnn2)C2CCCC2)o1 (stereo not given)	none
CCN(CC)c1ccc(NC(=O)COc2ccccc2C)cc1S(=O)(=O)Nc1ccccc1OC	APOBEC3G inh 49.7 | APOBEC3G confirm 61.3 | UDG ctr A3G inactive
CSS(=O)(=O)c1cccc2cccnc12	APOBEC3G inh 78 | APOBEC3G confirm 77 | UDG ctr A3G inactive
CCSC1=NC2(CCCCC2)Nc2sc3c(c21)CCCC3	APOBEC3G inh 59 | APOBEC3G confirm 39
CSCCC(NC(=O)CCNC(=O)c1ccccc1Cl)c1nc2ccccc2[nH]1 (stereo not given)	none (no result: PfM18AAP inh, ALR inh)
Cc1cc(-c2nsc(=O)o2)c(S(C)(=O)=O)s1	APOBEC3G inh 66, ALR inh 99 | APOBEC3G confirm 69
C=CCNc1n[nH]c(=S)s1	none (no result: APOBEC3G inh, APOBEC3A inh, Yeast superoxide, PfM18AAP inh, ALR inh)
N#Cc1c(NC(=O)CSc2ncn[nH]2)sc2c1CCCC2	none (no result: ALR inh)
COc1ccccc1NS(=O)(=O)c1ccc(O)cc1	APOBEC3G inh 81.2 | APOBEC3G confirm inactive
COc1ccc(C2CC(=O)C3=C(C2)Nc2ccccc2N(C(=O)C2CC2)C3c2cccnc2)cc1OC (stereo not given)	none
O=C(N/N=C/c1ccc(OC(F)F)cc1)c1ccc(Br)cc1	none
S=c1[nH]nc(-c2ccco2)n1Cc1ccccc1	APOBEC3G inh 50.8, ALR inh 92.0 | APOBEC3G confirm 72.7 | UDG ctr A3G inactive
COc1ccccc1NS(=O)(=O)c1cc(NC(=O)c2cc[n+]([O-])cc2)ccc1N1CCCC1	APOBEC3G inh 44.5 | APOBEC3G confirm 33.9 | UDG ctr A3G inactive
CCN(CC)c1ccc(NC(=O)c2ccc(=O)[nH]c2)cc1S(=O)(=O)Nc1ccccc1OC	APOBEC3G inh 55.6 | APOBEC3G confirm 37.8 | UDG ctr A3G inactive
CCNc1nc(NCC)n2c(SCC(=O)Nc3ccc(CC)cc3)nnc2n1	APOBEC3G inh 49.0, ALR inh 98.7 (no result: PfM18AAP inh) | APOBEC3G confirm 47.4 | UDG ctr A3G inactive
Cc1oc2c(C)c3oc(=O)c(CCC(=O)N4CCC(C(=O)NCCC(=O)O)(c5ccccc5)CC4)c(C)c3cc2c1C	none
CCCNc1c(NS(=O)(=O)c2c(F)c(F)c(F)c(F)c2F)c(=O)oc2ccccc12	none
CC1CN(Cc2c(O)ccc3c2oc(=O)c2ccccc23)CC(C)O1 (stereo not given)	none
Cc1cc(=O)n2nc(-c3ccccc3)sc2c1C#N	APOBEC3G inh 55 | APOBEC3G confirm 69 | UDG ctr A3G inactive
Cc1ccc(-c2n[nH]c(=S)n2/N=C/c2ccncc2)cc1	APOBEC3G inh 53.1 | APOBEC3G confirm 65.5 | UDG ctr A3G inactive
CCOC(=O)c1sc(=S)n(-c2cc(OC)ccc2OC)c1N	APOBEC3G inh 59.8 | APOBEC3G confirm inactive
CCOC(=O)/C=C/C(=O)Nc1cccc([N+](=O)[O-])c1	APOBEC3G inh 40 (no result: ALR inh) | APOBEC3G confirm 64 | UDG ctr A3G inactive
